Bioassay records (PubChem BioAssay)
The list is not random: actives were taken first. Their share in the collection is about 2.5%.
L3MBTL1 block: L3MBTL1 (human) inhibition; Q9Y468; AlphaScreen L3MBTL1–H3K9me1 peptide binding; Potency, µM (series often up to 57.1 µM), most hits filed as inhibitors; 230,000 compounds, 0.66% hits; AID 485360; further: nearly all actives have a fitted effect of over 60% in size
Target sequence (Q9Y468 whole entry, looked up): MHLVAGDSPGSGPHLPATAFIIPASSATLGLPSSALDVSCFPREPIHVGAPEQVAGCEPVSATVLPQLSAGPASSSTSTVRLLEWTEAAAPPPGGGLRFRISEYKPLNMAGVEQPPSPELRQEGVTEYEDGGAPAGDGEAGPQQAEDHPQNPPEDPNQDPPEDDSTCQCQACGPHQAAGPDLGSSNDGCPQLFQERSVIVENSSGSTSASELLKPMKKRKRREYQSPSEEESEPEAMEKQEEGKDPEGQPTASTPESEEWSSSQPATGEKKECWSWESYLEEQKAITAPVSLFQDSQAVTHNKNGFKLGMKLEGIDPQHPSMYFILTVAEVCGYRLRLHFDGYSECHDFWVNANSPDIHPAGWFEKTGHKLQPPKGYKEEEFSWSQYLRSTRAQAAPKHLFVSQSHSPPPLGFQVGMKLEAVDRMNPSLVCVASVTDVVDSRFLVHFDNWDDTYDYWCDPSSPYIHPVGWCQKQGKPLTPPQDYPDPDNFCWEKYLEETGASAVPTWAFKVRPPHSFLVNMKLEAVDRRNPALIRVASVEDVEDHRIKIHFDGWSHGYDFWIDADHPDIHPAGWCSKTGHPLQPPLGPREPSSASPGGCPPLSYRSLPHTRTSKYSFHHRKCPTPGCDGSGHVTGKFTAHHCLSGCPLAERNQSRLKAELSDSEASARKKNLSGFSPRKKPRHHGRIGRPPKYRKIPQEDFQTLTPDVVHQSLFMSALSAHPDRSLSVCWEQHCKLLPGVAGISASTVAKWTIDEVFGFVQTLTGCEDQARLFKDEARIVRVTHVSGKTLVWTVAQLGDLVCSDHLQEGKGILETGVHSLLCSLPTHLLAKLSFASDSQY
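AlphaScreen assay: L3MBTL1 (50 nM final) was preincubated 30 min at room temperature with biotinylated H3(1-15)K9me1 peptide (75 nM final), then 30 min with library compounds; streptavidin donor and nickel chelate acceptor beads (10 ug/mL final) added, 30 min dark.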
Pol iota inh: blocks human DNA polymerase iota activity. Q9UNA4. Pol iota fluorescent replication assay, 10 min. Potency, µM (highest dose often 115 µM), hits mostly inhibitors. 390,000 compounds, 1% hits. AID 588590
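Fluorescent replication assay read twice, at 0 min and 10 min after adding 50 nM (final) substrate. Enzyme (10 nM) and compounds were first incubated 15 min at room temperature; enzyme-free buffer wells were negative controls.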
POLH inh: DNA polymerase eta (human) inhibition; Q9Y253; recombinant Pol eta, fluorescent DNA replication assay; Potency, µM (titrated, usually from 114 µM), most hits filed as inhibitors; 390,000 compounds, 1.2% hits
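Fluorescent replication assay: 50 nM final substrate added after a 15 min room-temperature compound preincubation with 10 nM enzyme. Signal taken at 0 min and again at 10 min.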
Pol beta inh: inhibitors of human DNA polymerase beta | Potency, µM (titrated, usually from 114 µM), most hits filed as inhibitors | Pol beta primer extension/strand displacement, fluorescence kinetic | 340,000 compounds, 1.3% hits | P06746
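Pol beta (10 nM) was preincubated with compound for 15 min at room temperature. The reaction was then started with 50 nM substrate and read immediately and after a further 10 min at room temperature.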
APEX1 inh: APE1 (human) endonuclease inhibition; recombinant APE1, TAMRA/BHQ-2 abasic DNA cleavage fluorescence; 350,000 compounds, 0.35% hits; Potency, µM (top dose mostly 65.8 µM), hits mostly inhibitors; further: nearly all actives have a fitted effect of over 55% in size
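Substrate: short duplex with […] THF abasic site, 5'-TAMRA and 3'-BHQ-2, 50 nM final. APE1 at 0.75 nM, preincubated 15 min RT with compound. Fluorescence increase from first to third read measured activity.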
POLK inh: blocks human DNA polymerase kappa activity. Q9UBT6. purified Pol kappa, fluorescent DNA synthesis assay, 10 min. Potency, µM (highest dose often 107 µM), hits mostly inhibitors. 400,000 compounds, 0.53% hits. AID 588579
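Pol kappa 10 nM + cpd, 15 min RT; start w/ substrate 50 nM final; fluorescence kinetic read, 0 and 10 min. Neg ctrl: buffer, no enzyme.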
A number is an active result; - = inactive; ? = inconclusive; . = no result given; ! = not confirmed by another sample. The call rests on the fitted dose curve; in most records, active means well fitted curve in the direction sought with a large enough effect; inconclusive means small, poorly fitted or top-dose-only effect, or another doubt; inactive means no such curve, though single readings can be large; an effect the other way counts as inactive or inconclusive.

SMILES | L3MBTL1 block | Pol iota inh | POLH inh | Pol beta inh | APEX1 inh | POLK inh
CCC(Sc1nc2ccccc2c2nc(CCn3cncc3C)nn12)C(=O)Nc1cccc(OC)c1 (configuration not stated) | . | - | - | 50µM | . | -
O=c1c(S(=O)(=O)c2ccc(Cl)cc2)cn(Cc2ccc(F)cc2)c2ccc(F)cc12 | . | 79.4µM | - | - | . | ?
Nc1nc(-c2ccccn2)nc(N)c1Cc1ccc(Cl)cc1Cl | 3.5µM | - | - | - | - | -
CC1=C(C(=O)O)N2C(=O)C(NC(=O)c3ccccc3Cl)C2SC1 (configuration not stated) | . | - | - | - | - | -
O=C(O)c1cccc2c1C(=O)c1ccccc1C2=O | - | - | - | - | - | -
Cc1ccccc1NC1=C/C(=N\S(=O)(=O)c2cccs2)c2ccccc2C1=O | . | 3.2µM | 11µM | - | - | -
O=c1nc2n(-c3ccccc3F)c3ccccc3cc-2c(=O)[nH]1 | . | ? | - | - | . | -
COc1ccc(O)c(/C=N/NC(=O)c2ccc(N3CCCC3=O)cc2)c1 | . | ? | - | 10µM | - | -
Cn1cccc1-c1cc(C(=O)N/N=C/C=C/c2ccccc2)[nH]n1 | ? | ? | - | 10µM | - | ?
COc1ccc(/C=C2/SC(=S)N(NS(=O)(=O)c3ccccc3)C2=O)cc1 | . | - | 89µM | - | - | -
COc1ccc(/C=C2\SC(=Nc3ccccc3OC)NC2=O)cc1 | - | ? | 79.4µM | - | - | -
Nc1[nH]c(=S)nc2nnsc12 | . | - | . | . | . | -
COc1ccc(C(c2c(C)[nH]n(-c3ccccc3)c2=O)c2c(C)[nH]n(-c3ccccc3)c2=O)cc1OC | ? | 1.26µM | - | - | - | -
O=C(C[n+]1ccccc1)N/N=C/c1ccc(Cl)c(Cl)c1 | . | - | - | - | - | -
CCC(=O)Nc1ccc(C(=O)NNC(=O)C(c2ccccc2)c2ccccc2)cc1 | - | - | ? | 45µM | - | -
O=C(O)CCCN1C(=O)/C(=C\c2ccccc2OCc2ccccc2)SC1=S | . | ? | 79µM | ? | - | -
COc1cc2nc(N3CCN(C)CC3)nc(NC3CCN(Cc4ccccc4)CC3)c2cc1OC | . | - | . | . | . | -
CC1=C(C(=O)OC2CCCC2)C(c2ccccc2Cl)CC(=O)N1 (configuration not stated) | . | - | - | - | . | -
COc1cc(-c2ccc3oc(-c4ccsc4)cc(=O)c3c2)cc(OC)c1OC | - | - | - | . | - | -
O=C(CN1C(=O)c2ccccc2S1(=O)=O)NCCSCc1ccco1 | - | 100µM | - | - | - | -
Cc1cc(C(F)(F)F)nn1-c1nc(-c2ccccc2)cc(C(F)(F)F)n1 | . | - | - | - | . | -
COc1ccc(Nc2nc(N3CCCC3)c3ccccc3n2)cc1 | . | ? | - | 35µM | - | -
N#Cc1c(NC(=O)CSc2ncccn2)oc(-c2ccccc2)c1-c1ccccc1 | . | ? | 10µM | . | . | ?
Cc1cc2ccccc2c[n+]1CC(=O)c1ccc(F)cc1 | . | - | . | . | . | -
CC(NC(=O)Nc1ccc(O)cc1)(C(F)(F)F)C(F)(F)F | ? | 11µM | - | - | - | -
SMILES | L3MBTL1 block | Pol iota inh | POLH inh | Pol beta inh | APEX1 inh | POLK inh
O=C(Oc1coc(CSc2nnc(NC(=O)c3cccs3)s2)cc1=O)c1ccccc1 | ? | ? | ? | 13µM | ? | ?
CCC(NC(=O)Nc1ccc(O)cc1)(C(F)(F)F)C(F)(F)F | ? | 18µM | - | - | ? | -
Cc1ccc(SCc2cc(=O)c3c(=O)n(-c4ccccc4)[nH]c3[nH]2)cc1 | - | 22.4µM | - | 35.5µM | ? | ?
Cc1nc2ccc([N+](=O)[O-])cc2c(=O)n1Cc1ccc(Br)cc1 | - | - | - | - | - | -
O=C1OC(c2ccc(Cl)cc2)=N/C1=C\C=C\c1ccco1 | ? | ? | - | 28µM | ? | ?
CC(C)(C)c1ccc(/C=N/NC(=S)Nc2cccnc2)cc1 | - | . | . | - | - | .
CCC(=Nc1ccc(N)cc1)C1=C(O)C(C(=O)OC)C(C)(C)CC1=O (configuration not stated) | 28µM | ? | - | - | ? | ?
COc1cccc(N=Nc2c(=O)[nH]n3c(=O)cc(C)[nH]c23)c1 | . | - | - | - | - | -
COc1cc(/C=C2\C=Cc3ccccc32)ccc1N(C)C | . | ? | . | . | . | -
COc1cc(-c2nnc(COC(=O)c3ccc(C)o3)o2)cc(OC)c1OC | - | ? | ? | . | 24µM | -
O=C1C(=O)N(Cc2cccs2)c2ccccc21 | - | - | - | - | - | -
Cc1c(CCC(=O)O)c(=O)oc2cc(OCc3ccccc3Br)ccc12 | . | - | - | 50.1µM | ? | -
CN(C)S(=O)(=O)N(Cc1ccc(Br)cc1)c1ccccc1 | - | - | - | - | - | -
O=C(CN1C(=O)c2cccnc2Oc2ccc(Cl)cc21)NCCCN1CCCCC1 | . | - | - | - | . | -
CCCn1c(S(=O)(=O)O)nc2ccccc21 | . | ? | 28µM | - | - | -
O=c1cc(/N=C/c2coc3c(ccc4ccccc43)c2=O)[nH]c(=S)[nH]1 | - | ? | ? | 22µM | - | ?
Cc1cc(C(=O)CSc2nc3ccc(Cl)cc3[nH]2)c(C)n1Cc1ccco1 | . | 22µM | - | . | . | ?
Cc1ccc(Cn2c(=O)c3cccnc3n(CC(=O)Nc3cccc(C(F)(F)F)c3)c2=O)cc1 | - | 89µM! | ? | - | - | -
CCOC(=O)C1CCCN(S(=O)(=O)c2cc3[nH]c(=O)c(=O)[nH]c3cc2C)C1 (configuration not stated) | - | - | - | - | - | -
COc1ccc(NS(=O)(=O)c2ccc(N3CCCCS3(=O)=O)cc2)cc1Cl | . | - | - | - | . | -
C#Cc1ccc([C@@H]2C=C(C(=O)NCc3ccccc3)O[C@H](OCCCCO)C2)cc1 | . | 50µM | 45µM | . | . | ?
CN(CC(=O)Nc1cccc(F)c1)C(=O)CSc1ccccc1F | . | ? | - | 45µM | - | -
C[n+]1c(-c2ccccc2)cc2c(=Cc3ccc([N+](=O)[O-])cc3)c3ccccc3n21 | . | 50µM | - | . | . | -
COc1ccc(C(C)=NNc2ccc([N+](=O)[O-])cc2S(=O)(=O)Nc2ccccc2C(=O)O)c(OC)c1 | - | - | 45µM | . | - | -
